Screening data from PubChem BioAssay.
IL-1B inflam inh = qHTS for Inhibitors of Inflammasome Signaling: IL-1-beta AlphaLISA Primary Screen; THP-1 LPS/ATP IL-1B secretion, AlphaLISA, 16 h; hits give low values; activity change, % at 57.5 µM; 360,000 compounds, 4.7% hits; in the data active = activity change below about -50%; inconclusive = mostly about -30% to -49%
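Secreted IL-1B measured by AlphaLISA bead assay after 16 h compound exposure of THP-1 cells; compounds (final up to 57.5 uM) added 1 h before LPS (250 ng/mL) and ATP (1.25 mM) stimulation; lower signal means less secretion.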
TDP1 cell CPT = qHTS for Inhibitors of human tyrosyl-DNA phosphodiesterase 1 (TDP1): qHTS in cells in presence of CPT; chicken DT40 Tdp1-/-;hTDP1 cells + 20 nM CPT, ATP luminescence, 48 h; Potency, µM (series often up to 46.2 µM), without a hit: top-dose activity change, negative = growth inhibition, most hits filed as inhibitors; 420,000 compounds, 12% hits; AID 686979, 2013; also: potency is read from the fitted curve at half-maximal effect; nearly all actives have a fitted effect of over 55% in size
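Cell growth measured by CellTiter-Glo luminescence after a minimum 48 h, 37 C compound exposure with 20 nM CPT in Tdp1-knockout DT40 cells stably expressing hTDP1, seeded 400/well; qHTS titration format.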
CtBP-E1A inh = qHTS Assay for Inhibitors of the CtBP/E1A Interaction | CtBP / adenovirus E1A interaction (AlphaScreen) | AlphaScreen GST-E1A/His-CtBP binding, 1536-well; hits give low values | activity change, % (concentration not given with the values) | 340,000 compounds, 0.49% hits | AID 651724, 2012; in the data active = activity change below about -65%; inconclusive = mostly about -30% to -63%
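Homogeneous bead-based format: GST-tagged E1A captured on glutathione donor beads, His-tagged CtBP on nickel acceptor beads; compounds precede bead addition by 2 h at 37 °C.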
Six1-Eya2 blk = qHTS Assay for Inhibitors of the Six1/Eya2 Interaction. Homeobox protein SIX1 (Homo sapiens) + Protein phosphatase EYA2 (Homo sapiens), …. AlphaScreen GST-Six1/His-Eya2 binding, biochemical; hits give low values. activity change, % (test concentration not listed). 360,000 compounds, 0.56% hits. AID 651725, 2012; in the data active = activity change below about -65%; inconclusive = mostly about -30% to -63%
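GST-Six1 + His-Eya2 (5X stock: 250/500 nM); Tris pH 8.0, 300 mM NaCl, 0.05% BSA, 0.02% Tween 20; GSH donor/Ni acceptor beads; 1 h 37 °C dark; AlphaScreen readout.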
TDP1 inh = qHTS Assay for Inhibitors of Tyrosyl-DNA Phosphodiesterase (TDP1); Tyrosyl-DNA phosphodiesterase 1 (Homo sapiens), Q9NUW8; recombinant TDP1, AlphaScreen DNA substrate cleavage; Potency, µM (titrated, usually from 130 µM), inactives show at the top dose activity change, negative = inhibition, actives largely listed as inhibitors; 350,000 compounds, 0.28% hits; AID 485290, 2010; also: potency is read from the fitted curve at half-maximal effect; nearly all actives have a fitted effect of over 40% in size
Target sequence (Q9NUW8 whole entry, looked up): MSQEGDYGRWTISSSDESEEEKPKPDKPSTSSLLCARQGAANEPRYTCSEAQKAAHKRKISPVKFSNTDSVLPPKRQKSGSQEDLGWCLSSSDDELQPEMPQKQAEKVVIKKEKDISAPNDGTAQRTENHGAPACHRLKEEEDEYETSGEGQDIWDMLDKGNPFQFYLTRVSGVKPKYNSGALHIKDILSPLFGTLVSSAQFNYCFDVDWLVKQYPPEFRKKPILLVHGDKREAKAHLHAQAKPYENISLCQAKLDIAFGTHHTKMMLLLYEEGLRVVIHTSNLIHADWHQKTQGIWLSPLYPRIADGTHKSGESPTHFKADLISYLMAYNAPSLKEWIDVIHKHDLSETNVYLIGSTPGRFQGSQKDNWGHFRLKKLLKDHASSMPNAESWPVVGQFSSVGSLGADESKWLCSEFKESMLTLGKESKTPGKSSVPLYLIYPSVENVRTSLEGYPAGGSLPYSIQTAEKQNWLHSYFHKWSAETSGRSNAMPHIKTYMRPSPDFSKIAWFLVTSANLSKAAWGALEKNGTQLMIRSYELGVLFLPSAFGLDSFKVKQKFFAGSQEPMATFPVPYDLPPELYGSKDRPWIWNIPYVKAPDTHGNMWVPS
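Enzyme-compound mixtures sat 15 min at room temperature, followed by a 5 min reaction with 15 nM final substrate and 10 min with AlphaScreen beads. Recombinant human Tdp1 was used at 1 nM final.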
TDP1 cell noCPT = qHTS for Inhibitors of human tyrosyl-DNA phosphodiesterase 1 (TDP1): qHTS in cells in absence of CPT; DT40 Tdp1-/- hTDP1 cells, no CPT, ATP luminescence, 48 h; Potency, µM (highest dose often 46.2 µM), for the others: top-dose activity change, negative = growth inhibition, hits mostly inhibitors; 420,000 compounds, 15% hits; AID 686978, 2013; also: potency is read from the fitted curve at half-maximal effect; nearly all actives have a fitted effect of over 55% in size
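Seeded 400 DT40-hTDP1 cells/well (vehicle DMSO, no 20 nM CPT); pinned compounds; ≥48 hr at 37 °C; CellTiter-Glo luminescence as viability measure.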
* marks the source's active call; other numbers are inactive results; [ ] = remark or other dose. The list is not random: actives were taken first. Their share in the collection is about 18%. Unless noted, calls follow the shape of the dose curve; as a rule, active = well fitted curve in the direction sought with a large enough effect; inconclusive = small, poorly fitted or top-dose-only effect, or another doubt; inactive = no such curve, though single readings can be large; an effect the other way counts as inactive or inconclusive. % is scaled to controls: 0 for no effect and ±100 for the full control effect.

What do the screens show for `O=C(NCCN1CCC(n2c(=O)[nH]c3ccccc32)CC1)c1ccc(F)cc1F`?
IL-1B inflam inh: -20; TDP1 cell CPT: -22%; CtBP-E1A inh: 1; Six1-Eya2 blk: 8; TDP1 cell noCPT: -23%

How did Cc1c(Nc2nc3ccccc3nc2N2CCN(c3ccccc3)CC2)c(=O)n(-c2ccccc2)n1C do in these assays?
IL-1B inflam inh: -19; TDP1 cell CPT: 21µM*; CtBP-E1A inh: 5; Six1-Eya2 blk: 1; TDP1 inh: 10%; TDP1 cell noCPT: 15µM*

How did CN(Cc1ccccc1)C(=O)CN1CCN(S(=O)(=O)c2ccccc2F)CC1 do in these assays?
IL-1B inflam inh: 19; TDP1 cell CPT: -27%; CtBP-E1A inh: -6; Six1-Eya2 blk: 0; TDP1 cell noCPT: inconclusive

Results for CCOc1ccc2[nH]c(=O)c(C(c3nnnn3C3CCCCC3)N3CCN(CC)CC3)cc2c1 (stereo unspecified) ?
IL-1B inflam inh: 2; TDP1 cell CPT: -28%; CtBP-E1A inh: 3; Six1-Eya2 blk: 0; TDP1 inh: 6%; TDP1 cell noCPT: -17%

How did CCOC(=O)c1ccc(S(=O)(=O)Nc2ccccc2-c2nnn(CC)n2)cc1 do in these assays?
IL-1B inflam inh: -16; TDP1 cell CPT: 15µM*; CtBP-E1A inh: 41; Six1-Eya2 blk: 14; TDP1 inh: 4%; TDP1 cell noCPT: 9.2µM*

Results for Cc1ccc(Nc2nnc(SCC(=O)c3c(N)n(C4CC4)c(=O)[nH]c3=O)s2)cc1C ?
IL-1B inflam inh: -5; TDP1 cell CPT: 21µM*; CtBP-E1A inh: -5; Six1-Eya2 blk: -19; TDP1 inh: 0%; TDP1 cell noCPT: inconclusive

What do the screens show for `COc1ccccc1CNC(=O)c1ccc(Nc2nc3ccccc3n3nnnc23)cc1`?
TDP1 cell CPT: inconclusive; TDP1 inh: -2%[12.3 µM]; TDP1 cell noCPT: inconclusive

What do the screens show for `CCOc1ccccc1NC(=S)N1CCN(c2nc(-c3ccc(F)cc3)cs2)CC1`?
IL-1B inflam inh: 20; TDP1 cell CPT: 21µM*; CtBP-E1A inh: -9; Six1-Eya2 blk: -14; TDP1 inh: 5%; TDP1 cell noCPT: 15µM*

Results for COC(=O)C[C@H]1c2ccccc2S(=O)(=O)N1Cc1ccc(OC)cc1 ?
IL-1B inflam inh: 17; TDP1 cell CPT: inconclusive; Six1-Eya2 blk: 5; TDP1 cell noCPT: inconclusive

How did COc1cccc(-n2c(C)nc3c(cnn3-c3ccc(Cl)cc3)c2=O)c1 do in these assays?
IL-1B inflam inh: -20; TDP1 cell CPT: 8.2µM*; CtBP-E1A inh: -3; Six1-Eya2 blk: 1; TDP1 inh: 4%; TDP1 cell noCPT: 7.3µM*

What do the screens show for `CC1CCN(C(=O)c2cc(-c3ccccc3O)on2)CC1`?
IL-1B inflam inh: -8; TDP1 cell CPT: -27%; CtBP-E1A inh: 5; Six1-Eya2 blk: 4; TDP1 inh: 4%; TDP1 cell noCPT: -20%

How did Cn1c(SCC(=O)N2CCOCC2)nnc1-c1ccncc1 do in these assays?
IL-1B inflam inh: 10; TDP1 cell CPT: inconclusive; CtBP-E1A inh: -7; Six1-Eya2 blk: -6; TDP1 inh: -18%; TDP1 cell noCPT: -1%
